BAZ2B block: qHTS Assay for Inhibitors of BAZ2B. AID 504333, 2011. 4.4% of 360,000 active. AlphaScreen BAZ2B-H3K14Ac peptide displacement. Potency, µM (series often up to 114 µM), without a hit: at the highest dose activity change, negative = inhibition, most hits filed as inhibitors; further: on the % scale 0 is the no-effect control and ±100 the full control effect; nearly all actives have a fitted effect of over 60% in size
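Compounds, titrated to a top concentration of 110 uM, were incubated 30 min at room temperature with preformed BAZ2B/acetyl-K14 H3 peptide complex (50 nM each). Proximity signal was measured by AlphaScreen after 20 min with beads.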
Sfp inh: qHTS Assay for Inhibitors of Bacillus subtilis Sfp phosphopantetheinyl transferase (PPTase); Biochemical Sfp PPTase activity, qHTS; Potency, µM, without a hit: largest response in the series, negative = inhibition, usual class: inhibitors; 3.5% of 310,000 active;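 further: the enzyme is Sfp with the accession as filed and its product quenches rhodamine fluorescence; 0% = enzyme reaction without inhibitor and -100% = no enzyme wells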
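With Hepes-Na pH 7.6 buffer containing 10 mM MgCl2, Sfp (15 nM) modified BHQ-2-YbbR (12.5 uM) using rhodamine-CoA (5 uM). Two reads 30 minutes apart at 525/598 nm yielded each well's rate.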
G9a block: qHTS Assay for Inhibitors of Histone Lysine Methyltransferase G9a | Histone-lysine N-methyltransferase EHMT2 (Homo sapiens), Q96KQ7 | G9a H3K9 monomethylation, AlphaScreen, 2 h | Potency, µM (doses to about 102 µM), inactives show top-dose activity, negative = inhibition, hits mostly inhibitors | 8.8% of 350,000 active; further: on the % scale 0 is the no-effect control and ±100 the full control effect; nearly all actives have a fitted effect of over 75% in size
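Using a bead-based AlphaScreen, monomethylated H3K9 product from 2 h room-temperature reactions (G9a 20 nM, peptide 500 nM, SAM 20 uM) was detected with 0.5 ug/mL rabbit anti-H3K9me1 antibody.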
HP1b binding inh: HTS for Inhibitors of HP1-beta Chromodomain Interactions with Methylated Histone Tails | Potency, µM (highest dose often 114 µM), for the others: top-dose activity change, negative = inhibition, most hits filed as inhibitors | Chromobox protein homolog 1 (Homo sapiens), P83916 | AlphaScreen HP1-beta / biotin-H3K9me3 peptide binding | 0.56% of 390,000 active; further: nearly all actives have a fitted effect of over 70% in size
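HP1-beta protein (50 nM final) preincubated 30 min at room temperature with biotinylated H3(1-18)K9me3 peptide (50 nM) in PBS pH 7.4, 0.01% Tween-20, then compound added for 30 min. AlphaScreen streptavidin donor/nickel chelate acceptor beads (10 ug/mL final), 30 min dark, luminescence read.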
JMJD2A Tudor: qHTS Assay for Inhibitors of JMJD2A-Tudor Domain; Lysine-specific demethylase 4A (Homo sapiens), O75164; AlphaScreen JMJD2A-Tudor / H3K4me3 peptide binding; Potency, µM (titrated, usually from 114 µM), for the others: top-dose activity change, negative = inhibition, hits mostly inhibitors; 4.4% of 390,000 active; AID 504339, 2011; further: on the % scale 0 is the no-effect control and ±100 the full control effect; nearly all actives have a fitted effect of over 50% in size
PLK1 PBD block: qHTS for Inhibitors of PLK1-PDB (polo-like kinase 1 - polo-box domain): Primary Screen | Plk1 PBD binding of FITC phosphopeptide, fluorescence polarization | Potency, µM, for the others: max response, negative = inhibition, most hits filed as inhibitors | 2.8% of 360,000 active | AID 720504, 2013; further: series mostly up to about 57 µM; on the % scale 0 is the no-effect control and ±100 the full control effect; nearly all actives have a fitted effect of over 65% in size
Target sequence (P53350 whole entry, looked up, the tested form may be a part): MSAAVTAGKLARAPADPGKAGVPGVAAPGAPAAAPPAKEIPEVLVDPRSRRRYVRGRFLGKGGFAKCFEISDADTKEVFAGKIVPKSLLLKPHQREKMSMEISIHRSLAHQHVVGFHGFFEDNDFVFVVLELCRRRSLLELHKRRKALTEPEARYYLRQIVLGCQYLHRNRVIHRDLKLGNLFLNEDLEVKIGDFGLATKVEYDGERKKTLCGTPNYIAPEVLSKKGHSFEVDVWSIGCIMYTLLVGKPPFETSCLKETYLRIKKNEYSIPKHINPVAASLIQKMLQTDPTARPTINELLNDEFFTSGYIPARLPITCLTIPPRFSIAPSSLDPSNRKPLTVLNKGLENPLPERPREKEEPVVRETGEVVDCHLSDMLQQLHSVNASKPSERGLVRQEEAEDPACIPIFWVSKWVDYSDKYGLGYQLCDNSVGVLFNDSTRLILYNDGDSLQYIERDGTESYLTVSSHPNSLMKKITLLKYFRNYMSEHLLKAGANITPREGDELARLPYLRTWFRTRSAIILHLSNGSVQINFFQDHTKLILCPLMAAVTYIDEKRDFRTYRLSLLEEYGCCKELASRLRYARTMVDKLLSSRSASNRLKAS
The depositor's hits bear a star; ? = inconclusive; nt = not tested or not shown; ! = not confirmed by another sample; [ ] = dose if it differs, or a comment. Hits are enriched below; roughly 12% of the tested compounds scored in any of these assays. The call rests on the fitted dose curve; in most records, active means well fitted curve in the direction sought with a large enough effect; inconclusive means small, poorly fitted or top-dose-only effect, or another doubt; inactive means no such curve, though single readings can be large; an effect the other way counts as inactive or inconclusive. Potency means the concentration at half of the fitted maximal effect.

SMILES	BAZ2B block	Sfp inh	G9a block	HP1b binding inh	JMJD2A Tudor	PLK1 PBD block
CC(C)(C)NC(=O)COc1coc(CN2CCN(C(=O)c3ccco3)CC2)cc1=O	-3%	nt	1%[0.501 µM]	44%	4%	-17%
N#Cc1nc(-c2ccccc2)oc1NCc1ccco1	50µM*	-5%	?	16%	-29%	-1%
O=C(Nc1ccc2cn[nH]c2c1)c1c(Cl)cccc1Cl	50µM*	40µM*	1.8µM*	1%	?	?
CCOc1ccc(/C=N/n2c(C3CCCCC3)n[nH]c2=S)cc1	0%	?	28µM*	9%	?	?
CCN1C(=O)/C(=C\c2ccc(-c3ccc([N+](=O)[O-])cc3OC)o2)SC1=Nc1cccc(C(=O)O)c1	50µM*	25µM*	11µM*	28µM*	56µM*	21µM*
Cc1nn(-c2cc(N3CCCCC3)ccc2N)c(=O)c2ccccc12	-3%	7%	3.2µM*	0%	-16%	-9%
CN1CCN(S(=O)(=O)c2cccc(C#N)c2)C(c2ccccc2)C1 (centres undefined)	-2%	nt	56µM*	26%	-3%	-8%
O=C(CN1CCN(Cc2ccccc2Cl)CC1)N/N=C/c1ccccn1	2%	-3%	50µM*	27%	-11%	-13%
Cc1oc(-c2ccc(Cl)cc2)cc1C(=O)NC1CCN(Cc2ccccc2)CC1	-13%	-5%	-30%	0%	-18%	-3%
Cc1cc(C)c(C)c(C(=O)c2ccccc2C(=O)O)c1C	-9%	17%	nt	27%	-9%	-11%
CCc1nc(CN2CCCC(C(=O)c3ccc4c5c(cccc35)CC4)C2)c(C)[nH]1 (centres undefined)	?	-4%	?	-20%	?	-11%
O=C(CSc1nc2c([nH]c3ccccc32)c(=O)n1-c1ccccc1)c1ccc(Cl)cc1	2%	nt	4%[59 µM]	21%[57 µM]	-11%	nt
Cc1noc(C(=O)Nc2ccccc2C(F)(F)F)c1Cl	9%	13%	-6%	-6%	-26%	30µM*
CC1=CCC(C(=O)O)C(C(=O)NC2CCCCC2)C1 (centres undefined)	50µM*	9%	32µM*	?	56µM*	19µM*
CCN(CC(=O)NCc1ccc(F)cc1)Cc1cc(=O)n2ccsc2n1	-24%	17%	45µM*	26%	-23%	1%
CCOC(=O)c1cnc(SCC(=O)c2ccccc2)nc1N	nt	45µM*	28µM*	3%	-20%	-23%
CC(C)c1nn2c(=O)cc(COc3cccc(NC(=O)c4ccco4)c3)nc2s1	-1%	11%	14%	-6%	-24%	24µM*
O=C(c1ccccc1)c1cnc2ccc(Cl)cc2c1N1CCOCC1	?	8%	50µM*	-1%	?	-5%
OC[C@@H]1CN(Cc2ccc(F)cc2)C[C@H](n2cnc3c(NCc4ccc(F)cc4)ncnc32)O1	nt	nt	nt	nt	nt	-3%
CCOc1cccc(-c2c(C(=O)N/N=C/c3ccc(Br)cc3)nnn2-c2nonc2N)c1	-16%	16%	nt	10%[57 µM]	-10%	2%
CNC(=O)[C@H]1O[C@@H](n2cnc3c(N)ncnc32)[C@H](O)[C@H]1O	nt	nt	3.2µM*	nt	nt	nt
CCn1c(C)nc2cc(S(=O)(=O)N3CCCC3)ccc21	1%	13%	-22%[59 µM]	-2%	-11%[11.4 µM]	?
O=C(c1cccs1)N1C[C@H](O)[C@@H](n2cc(C3CC3)nn2)C[C@@H]1c1ccccc1	nt	nt	nt	nt	nt	-11%
CCCCC(=O)NC(=S)NNC(=O)CC#N	-12%	10µM*	?	-23%	18µM*	-16%
COC(=O)c1ccc2c(c1)C(C)(C)C(/C=C/c1ccccc1O)=[N+]2C	8.9µM*	11µM*	?	?	56µM*	51%
SMILES	BAZ2B block	Sfp inh	G9a block	HP1b binding inh	JMJD2A Tudor	PLK1 PBD block
COc1ccc2cc(CNCCOCCOCCNCc3ccc4cc(OC)ccc4c3)ccc2c1	nt	nt	nt	1%	-19%	-1%
O=C(O)CCc1ccc(-c2ccccc2)n1CC(=O)Nc1ccccc1C(F)(F)F	-22%	nt	-30%[59 µM]	35%	-9%	nt
COc1cc(/C=N/NC(=O)c2ccc(F)cc2)ccc1OC(=O)c1ccco1	0%	-5%	-4%[59 µM]	12%	-18%	-11%
CCC(C)NC(=O)c1cnn(-c2cccc(F)c2)c1-n1cccc1 (centres undefined)	3%	nt	0%[59 µM]	15%	-10%	nt
O=C(NCC1COc2ccccc2O1)c1c[nH]c2ccc(S(=O)(=O)N3CCOCC3)cc2c1=O (centres undefined)	9%	16%	?	13%	-14%	0%
CN(C1CCCCC1)S(=O)(=O)c1cccc(C#N)c1	-3%	2%	-44%	-20%	-20%	24µM*
Fc1cccc(Nc2ncnc3sc4c(c23)CCC4)c1	6%	?	20µM*	38%	-6%	3%
C=C(C)C(=O)Nc1cccc(C2=NOC3(C2)C[C@H](C(N)=O)N(C(=O)CC#N)C3)c1 (some centres undefined)	40µM*	-1%	?	?	25µM*	-8%
CCC(=O)Nc1cc(C(=O)O)ccc1Sc1ccc(C)cc1	-12%	12%	?	44%	-11%	-7%
CCc1nn2c(=O)cc(N3C(C)CNCC3C)nc2s1 (centres undefined)	nt	nt	nt	nt	-15%	nt
COc1cc(C(=O)OCCc2c(C)nc3nc[nH]n3c2=O)cc(OC)c1OC	-20%	12%	-22%	52%	5%	-7%
Cc1ccc(COc2ccc(CNCCCN3CCCCCC3=O)cc2)cc1	35µM*	-21%	14µM*	32µM*	1.3µM*	-1%
O=C(Nc1ccccc1OC(F)F)c1cccc(S(=O)(=O)N2CCCC2)c1	?	-2%	-3%	22%	?	17µM*
Cc1ccc2c(c1)c1c(n2CC(O)Cn2c(C)nc3ccccc32)CCCC1 (centres undefined)	9%	10%	-24%	7%	?	-18%
CCOC(=O)N1CCC2(CC1)OC(=O)C(C)=C2C(=O)NCc1ccc(C)cc1	8%	nt	8%[59 µM]	24%	3%	nt
CCc1nc2ccccc2n1CC(=O)NC1CCS(=O)(=O)C1 (centres undefined)	nt	nt	nt	16%	-14%	-2%
CC(=O)NC(c1cccc([N+](=O)[O-])c1)c1ccc2cccnc2c1O (centres undefined)	38%	-3%	nt	36%	32µM*	-12%

Assay outcomes as filed in PubChem BioAssay.
